A selection: hits, their analogues and other compounds. The true share with any hit is near 1.5%.
TMEM16A act: mouse TMEM16A channel activation, primary screen; HEK293 TMEM16A/YFP-H148Q/I152L, iodide quench fluorescence; stronger effect = lower value; B-score at 10 µM; hit rate 0.3% among 340,000; AID 623877;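 active = fluorescence-ratio B-score plate-corrected deviation score at least 3 library SD below zero, with starting fluorescence score within 5 deviations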;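 note: channel opened by trigger with iodide after compound preincubation; score built on the fluorescence ratio of max minus min over baseline; more negative score means more quench and so TMEM16A activation or potentiation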
DAGLB inhibitor: blocks human DAGLB lipase activity. Q8NCG7. HEK293T DAGLB membrane lysate, EnzChek fluorogenic substrate. inhibition, % at 5.17 µM. hit rate 0.059% among 340,000; in the data active = inhibition above about 34%;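 note: 0% = enzyme with vehicle and 100% = wells lacking enzyme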
TMEM16A inh: inhibitors of mouse TMEM16A calcium-activated chloride channel | Q8BHY3 | HEK293 TMEM16A/YFP iodide influx fluorescence, ionomycin | normalized B-score (activity score, 25-100; higher = stronger inhibition) at 10 µM | hit rate 1.2% among 310,000;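 active = ratio plate-corrected score three or more library SD toward inhibition, starting fluorescence score within five deviations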;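 note: score derived from kinetic fluorescence span divided by baseline fluorescence per well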
ABCB6 inh MLPCN: blocks the human ABCB6 transporter | Q9NP58 | K562-ABCB6 porphyrin accumulation, flow cytometry, 1 h; stronger effect = lower value | hit rate 0.19% among 360,000 | fluorescence ratio to DMSO, % at 10 µM | AID 602162;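 active = fluorescence ratio to DMSO below 75%, the collection mean minus 3 SD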;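 note: signal is porphyrin accumulated inside mitochondria; 100% equals median channel fluorescence of DMSO control wells; lower ratio means ABCB6 inhibition with less porphyrin fluorescence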
hiPSC survival: enhancers of human iPSC single-cell survival; hiPSC single-cell survival, ATPlite luminescence; 100% = ROCK inhibitor wells, 0% = DMSO; survival enhancement, % at 20 µM; hit rate 0.044% among 360,000; in the data active = survival enhancement above about 18%;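 note: cells exposed to compounds for 16 hours before the ATP read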
TMEM16A reconf: re-confirmation of mouse TMEM16A chloride channel inhibitors | hit rate 39% among 2,300 | inhibition, % at 10 µM | HEK293 TMEM16A/YFP-H148Q, iodide quench fluorescence; ionomycin added to raise cell calcium | shares compounds with TMEM16A inh;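 active = mean duplicate percent inhibition, scaled so buffer wells are 0 and the reference blocker 100, over three buffer SD above buffer mean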
HEK293 Ca mobil: calcium mobilization counter-screen hit for TMEM16A inhibitor series | calcium response (% of ionomycin), % at 10 µM | TMEM16A/YFP HEK293, Fluo4 calcium mobilization | hit rate 2% among 2,300 | shares compounds with TMEM16A inh | AID 652231;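 active = duplicate-averaged calcium signal over 20% of the ionomycin maximum, relative to buffer baseline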;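 note: each well's signal is peak minus trough fluorescence divided by its pre-addition baseline; 0% = buffer wells and 100% = ionomycin wells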
Parental YFP cnt: acts in parental YFP-HEK293 cells lacking TMEM16A, counter-screen; YFP ratio F(max-min)/F0 at 10 µM; iodide YFP quench, ionomycin; shares compounds with TMEM16A inh; 2,300 tested, under 10 active; AID 652233;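 active = yellow fluorescent protein signal ratio exceeding the buffer control mean by over 5 SD of those controls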;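 note: ratio is mean of duplicate wells from kinetic YFP trace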
ClC-1 rat inh: blocks the rat ClC-1 voltage-dependent chloride channel | shares compounds with TMEM16A inh | 2,300 tested, under 10 active | ratio percent, % at 10 µM | CHO ClC-1-YFP, iodide influx fluorescence quench; iodide control reads 0, buffer control 100;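 active = duplicate-mean ratio percent above the mean of iodide-only control wells, which defines zero, plus 5 of their SD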;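 note: higher percent means stronger block of ClC-1 iodide influx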
Active calls of the source: *; i = inactive; . = no result shown.

SMILES | TMEM16A act | DAGLB inhibitor | TMEM16A inh | ABCB6 inh MLPCN | hiPSC survival | TMEM16A reconf | HEK293 Ca mobil | Parental YFP cnt | ClC-1 rat inh
CC(NCCc1ccc(O)cc1)C(O)c1ccc(O)cc1 (stereo unspecified) | i | 2.6 | 100* | 104.0 | -0.7 | i | i | -0.919 | -10.0
CO/N=C/C(C#N)c1ncc(C(F)(F)F)cc1Cl (stereo unspecified) | i | 5.6 | 25* | 89.0 | -0.1 | 16.5%* | i | -0.838 | -7.5
C[C@@H]1CN([C@H](C)CO)S(=O)(=O)c2ccc(Br)cc2O[C@H]1CN(C)C(=O)C1CCCCC1 | . | -1.2 | . | 96.0 | 1.1 | . | . | . | .
C=CCNc1ncnc2c1[nH]c1ccc(Cl)cc12 | i | -2.8 | 100* | 96.0 | -0.8 | 58.0%* | i | -0.973 | -28.5
CCOc1ccc(-c2nc(CSCC(=O)N3CCN(c4cccc(OC)c4)CC3)c(C)o2)cc1 | i | -3.6 | 100* | 92.0 | 3.0 | 26.5%* | i | -0.908 | -14.0
Cc1ccc(C)c(N2CCN(S(=O)(=O)c3ccc4c(c3)CC(C)N4C(=O)C3CC3)CC2)c1 (stereo unspecified) | i | -0.1 | i | 92.0 | -0.4 | i | i | -1.15 | -15.0
C=CCSc1nnc(N2C(=O)C(O)=C(C(=O)c3ccco3)C2c2ccccc2F)s1 (stereo unspecified) | i | 6.8 | i | 111.0 | 0.7 | . | . | . | .
O=C1C(=Cc2ccncc2)CCCc2ccccc21 | . | -3.8 | . | 96.0 | -1.0 | . | . | . | .
NS(=O)(=O)c1cc2c(cc1Cl)NC(CC1CCCC1)NS2(=O)=O (stereo unspecified) | i | -1.7 | i | 99.0 | -0.3 | . | . | . | .
CN1C(=O)S/C(=C\c2ccccc2OCc2ccc(C(=O)O)cc2)C1=O | i | 3.4 | i | 97.0 | -0.5 | . | . | . | .
Cc1nc(-c2c(C(F)(F)F)noc2-c2ccc(O)cc2O)cs1 | i | -0.8 | i | 82.0 | 3.4 | . | . | . | .
Cn1c(=O)oc2cc(S(=O)(=O)N3CCN(C(=O)c4ccco4)CC3)ccc21 | i | 0.7 | 100* | 104.0 | 3.2 | i | i | -1.01 | -5.5
CCc1cc2c(SCC(=O)NCC3CCCO3)ncnc2s1 (stereo unspecified) | i | -0.8 | . | 94.0 | -0.3 | . | . | . | .
Cc1nc(C(F)(F)F)c(C(=O)NC(=O)Nc2ccccc2)s1 | i | -2.6 | i | 104.0 | 0.1 | . | . | . | .
COc1ccccc1NC(=S)N1CCC(c2nc3cc(C)c(C)cc3[nH]2)CC1 | i | 0.7 | i | 104.0 | 0.4 | . | . | . | .
O=C(CSc1ccccc1Cl)N1CCOCC1 | i | -3.0 | i | 96.0 | -0.7 | . | . | . | .
CCOc1ccc(N=C2NC(=O)S/C2=C\c2ccc(N(C)C)cc2)cc1 | i | 1.7 | i | 162.0 | -4.2 | i | i | -0.92 | 28.5
COc1ccc(C(=O)Oc2cccc(Nc3ncnc4ccccc34)c2)cc1OC | i | -4.8 | i | 92.0 | -2.2 | . | . | . | .
CC(=O)c1ccc(N2CCN(S(=O)(=O)c3ccc4c(c3)CC(C)N4C(=O)C3CC3)CC2)cc1 (stereo unspecified) | i | -2.2 | i | 95.0 | -0.1 | . | . | . | .
CCNC(=O)CSc1nc2cc(S(=O)(=O)Nc3ccc(OC)cc3)ccc2o1 | i | -1.7 | i | 96.0 | -0.4 | . | . | . | .
CS(=O)(=O)Nc1ccc2c(c1)OCC(=O)N2Cc1ccccc1 | i | 1.8 | i | 100.0 | -0.8 | . | . | . | .
COc1ccc(CCN(C)C(=O)Cc2ccc(-c3ccccc3)cc2)cc1OC | i | -4.1 | 25* | 90.0 | 0.3 | i | i | -1.21 | -18.0
COc1cc(NC(=O)c2cnc(N)o2)cc(C(=O)Nc2cccc(C(F)(F)F)c2)c1 | i | 0.0 | 100* | 97.0 | -0.7 | 46.5%* | i | -0.869 | -14.0
